Measurements as given in PubChem BioAssay (Tox21).
“And” between values parts separate entries of the source, which are not always exact repeats. Equal values may be shown once. Inconclusive results are not listed. The source made the active and inactive calls. Unless noted, the call rests on the fitted dose curve; in most records, active means well fitted curve in the direction sought with a large enough effect in the repeat runs; inconclusive means weak or mixed curves; inactive means no such curve, though single readings can be large; an effect the other way counts as inactive or inconclusive.

Key:
[1] = qHTS assay to identify small molecule agonists of the hypoxia (HIF-1) signaling pathway - cell viability counter screen (AID 1224844; calls by dose curve; further: nearly all actives have a fitted effect of over 50% in size)
Summary of the method: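 ME-180 HRE-bla cells, 2,000/well, 0.5% dialyzed FBS; 5 hr settle, 17 hr compound at 37C/5% CO2; CCF4-AM reporter read first, then CellTiter-Glo luminescence after 30 min RT.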

[2] = qHTS assay to identify small molecule agonists of the hypoxia (HIF-1) signaling pathway (AID 1224846; active means well fitted activation curve with a large enough effect in the signal ratio in the repeat runs, not every such curve was filed as active; the % refers to the signal ratio)
Summary of the method: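 Cell line: CellSensor HRE-bla ME-180; 2,000 cells/well; 0.5% dialyzed FBS; 5 h preincubation; DMSO compound pin transfer; 17 h, 37C, 5% CO2; CCF4-AM added; bla FRET signal scored for activation.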

[3] = qHTS assay to identify small molecule agonists of H2AX - cell viability counter screen (AID 1224847; calls by dose curve; further: top concentration of the series differs between compounds; nearly all actives have a fitted effect of over 30% in size)
Summary of the method: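 Quantitative HTS viability measurement: CHO-K1 wild-type cells in serum (10% FBS) medium, short 3 hr drug exposure at 37C with 0.76% DMSO, CellTiter-Glo luminescent detection.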

[4] = qHTS RealTime-Glo MT Cell Viability Assay in HepG2 cells - 24 hour (AID 1224867); further: nearly all actives have a fitted effect of over 50% in size
Summary of the method: (§1)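 HepG2 cells were seeded at 600 cells/well together with NanoLuc luciferase and a cell-permeant prosubstrate, preincubated 5 h at 37 C/5% CO2, then pin-dosed with compounds in DMSO. Nonlytic luminescence from viable cells was read at each time point.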

[5] = qHTS RealTime-Glo MT Cell Viability Assay in HEK293 cells - 32 hour (AID 1224868); further: top concentration of the series differs between compounds; nearly all actives have a fitted effect of over 50% in size
Summary of the method: (§2)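 HEK293 cells were seeded at 600 cells/well together with NanoLuc luciferase and cell-permeant prosubstrate, preincubated 5 h at 37 C/5% CO2, then given compound in DMSO by pintool. Luminescence from viable-cell prosubstrate reduction was read repeatedly over 40 h.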

[6] = A CellTox Green Cytotoxicity Assay to monitor cytotoxicity in HEK293 cells - 0 hour (AID 1224869); further: nearly all actives have a fitted effect of over 50% in size
Summary of the method: (§3)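 Nonlytic real-time cytotoxicity: HEK293 + CellTox Green reagent plated, 5 h preincubation, pintool compound addition (23 nL in DMSO), 37 C for 40 h, fluorescence measured at successive time points.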

[7] = qHTS RealTime-Glo MT Cell Viability Assay in HepG2 cells - 40 hour (AID 1224870); further: nearly all actives have a fitted effect of over 50% in size
Summary of the method: (§4)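 HepG2 cells mixed with RealTime-Glo MT reagents (NanoLuc plus cell-permeant prosubstrate) were seeded at 600 cells/well, incubated 5 h at 37 C/5% CO2, then pinned with compounds in DMSO; nonlytic luminescence tracked viability during 40 h treatment.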

[8] = qHTS RealTime-Glo MT Cell Viability Assay in HEK293 cells - 16 hour (AID 1224872)
Summary of the method: as §2

[9] = qHTS RealTime-Glo MT Cell Viability Assay in HepG2 cells - 8 hour (AID 1224873); further: nearly all actives have a fitted effect of over 55% in size
Summary of the method: as §4

[10] = A CellTox Green Cytotoxicity Assay to monitor cytotoxicity in HEK293 cells - 24 hour (AID 1224875); further: series mostly up to about 77 µM; nearly all actives have a fitted effect of over 45% in size
Summary of the method: as §3

[11] = A CellTox Green Cytotoxicity Assay to monitor cytotoxicity in HepG2 cells - 16 hour (AID 1224876); further: nearly all actives have a fitted effect of over 45% in size
Summary of the method: (§5)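 Read-out is fluorescence of a cyanine dye excluded from live cells that stains DNA of dead HepG2 cells, with signal proportional to cytotoxicity. Plates were read at 0, 8, 16, 24, 32 and 40 h after compound addition.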

[12] = qHTS RealTime-Glo MT Cell Viability Assay in HepG2 cells - 32 hour (AID 1224877); further: nearly all actives have a fitted effect of over 55% in size
Summary of the method: as §1

[13] = A CellTox Green Cytotoxicity Assay to monitor cytotoxicity in HepG2 cells - 24 hour (AID 1224878); further: nearly all actives have a fitted effect of over 45% in size
Summary of the method: as §5

[14] = A CellTox Green Cytotoxicity Assay to monitor cytotoxicity in HepG2 cells - 40 hour (AID 1224879); further: nearly all actives have a fitted effect of over 40% in size
Summary of the method: as §5

[15] = qHTS RealTime-Glo MT Cell Viability Assay in HEK293 cells - 0 hour (AID 1224880); further: top concentration of the series differs between compounds; nearly all actives have a fitted effect of over 45% in size
Summary of the method: (§6)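 Cells were seeded together with NanoLuc luciferase and a prosubstrate that viable cells reduce to a luciferase substrate. After a 5 h incubation at 37 C/5% CO2, compounds were added and luminescence was measured repeatedly during 40 h of treatment.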

[16] = qHTS assay to identify small molecule agonists of H2AX (AID 1224845; active means well fitted activation curve with a large enough effect in the signal ratio in the repeat runs, not every such curve was filed as active; the % refers to the signal ratio)
Summary of the method: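 Wild-type CHO-K1 cells plated overnight, then exposed 3 hr at 37C to compounds at 15 concentrations (0.76% DMSO). Lysed, then HTRF anti-pH2AX(S139)-cryptate/anti-H2AX-d2 detection after 24 hr at room temperature; emissions 665 and 620 nm.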

[17] = A CellTox Green Cytotoxicity Assay to monitor cytotoxicity in HEK293 cells - 40 hour (AID 1224871); further: nearly all actives have a fitted effect of over 45% in size
Summary of the method: as §3

[18] = qHTS RealTime-Glo MT Cell Viability Assay in HEK293 cells - 40 hour (AID 1224874); details: RealTime-Glo luminescence; max response: stronger effect = lower value; further: nearly all actives have a fitted effect of over 50% in size
Summary of the method: as §6
On the % scale 0 is the no-effect control and ±100 the full control effect.

COc1ccc(N)c(OC)c1
inactive: Potency [1] | outcome [2] | Potency [3] | Potency [4] | Potency [5] | Potency [6] | Potency [7] | Potency [8] | Potency [9] | Potency [10] | Potency [11] | Potency [12] | Potency [13] | Potency [14] | Potency [15]

CCCCCCCCC(=O)O
inactive: Potency [1] | Potency [16] | Potency [3] | Potency [4] | Potency [5] | Potency [6] | Potency [7] | Potency [8] | Potency [9] | Potency [10] | Potency [11] | Potency [12] | Potency [13] | Potency [14] | Potency [15]

C=CC(=O)NCOCCCC
inactive: Potency [1] | Potency [16] | Potency [3] | Potency [4] | Potency [5] | Potency [6] | Potency [17] | Potency [8] | Potency [9] | Potency [10] | Potency [12] | Potency [13] | Potency [14] | Potency [15]

CCc1cccc(CC)c1N
inactive: Potency [1] | Potency [16] | Potency [3] | Potency [5] | Potency [6] | Potency [7] | Potency [17] | Potency [8] | Potency [9] | max response [18] 1.74% and 8.01% | Potency [10] | Potency [11] | Potency [12] | Potency [13] | Potency [14] | Potency [15]

Cc1ncc(CO)c(CO)c1O
inactive: Potency [1] | Potency [16] | Potency [3] | Potency [4] | Potency [5] | Potency [6] | Potency [17] | Potency [8] | Potency [9] | max response [18] 6.27% and -1.31% and 5.41% | Potency [10] | Potency [12] | Potency [13] | Potency [14] | Potency [15]
